The record followed here is PubChem BioAssay.

A short description of test [1]: viability loss in pontine glioma line – cell-based, SU-DIPG-XVII, MIPE5.0, CellTiter-Glo, qHTS, dose response (AID 1347060).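 For AC50: cells exposed to compound for 48 hours before viability readout.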 The conditions noted are these: CellTiter-Glo ATP luminescence. In general terms: In ATP-based viability assays light output follows the ATP content of the culture.
Test [2] can be described thus: viability loss in pontine glioma line – cell-based, SU-DIPG-XIII, MIPE4.0, CellTiter-Glo, qHTS, dose response (AID 1347061; cut-off not given, nearly all actives have AC50 up to about 37 µM;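 note: cells exposed to compound for 48 hours before readout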). The settings on record: CellTiter-Glo ATP luminescence.
The nature of test [3]: viability loss in pontine glioma line – cell-based, JHH-DIPG-1, MIPE4.0, CellTiter-Glo, qHTS, dose response (AID 1347062; cut-off not given, nearly all actives have AC50 up to about 27 µM;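 for AC50: cells exposed to compound for two days before readout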). The conditions noted are these: JHH-DIPG-1 viability, CellTiter-Glo ATP luminescence.
A short description of test [4]: viability loss in pontine glioma line – cell-based, SU-DIPG-XIII, MIPE5.0, CellTiter-Glo, qHTS, dose response (AID 1347064; cut-off not given, nearly all actives have AC50 up to about 23 µM;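 for AC50: cells exposed to compound for 48 hours before the viability read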). The settings on record: CellTiter-Glo ATP luminescence.
A short description of test [5]: viability loss in pontine glioma line – cell-based, SU-DIPG-XXV, MIPE5.0, CellTiter-Glo, qHTS, dose response (AID 1347065).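 Note: cells exposed to compound for 48 hours before ATP readout.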 The conditions noted are these: CellTiter-Glo ATP luminescence.
A short description of test [6]: growth inhibition of DIPG cells – cell-based, MIPE4.0 library, CellTiter-Glo luminescence, qHTS (AID 1347066; cut-off not given, nearly all actives have AC50 up to about 30 µM;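 note: cells exposed to compound for 48 hours before readout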). The conditions noted are these: SU-DIPG-VI viability, CellTiter-Glo ATP luminescence.
The nature of test [7]: JHH-DIPG-1 glioma cell viability, MIPE5.0 library, CellTiter-Glo luminescence, qHTS (AID 1347067).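 Note: cells exposed to compound for 48 hours before readout.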 The conditions noted are these: JHH-DIPG-1 glioma viability, CellTiter-Glo ATP luminescence.
A short description of test [8]: growth inhibition of DIPG cells – cell-based, MIPE5.0 library, qHTS (AID 1347068; cut-off not given, nearly all actives have IC50 up to about 30 µM;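 for IC50: cells exposed to compound for 48 hours before viability readout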). The settings on record: SU-DIPG-XXV viability.
Test [9] can be described thus: viability loss with induced miR-34 in A549 – imaging, A549 dox-inducible miR-34, nuclei and caspase counts, primary screen (AID 1347080;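 active = compounds whose cell count with miR-34 switched on is under 0.7 times the count with it off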). The settings on record: A549 miR-34 inducible, Hoechst nuclei count, 48 h.
The nature of test [10]: MELAS cybrid and Rieske KO viability enhancers – cell-based, MELAS cybrids, Rieske KO mouse fibroblasts, CellTiter-Glo, primary screen (AID 1508586;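 active = mean z-score across replicates of 1.96 or higher in either the MELAS or the Rieske mutant cell line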;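 note: z relative to plate mean and SD of compound and empty wells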). The conditions noted are these: low glucose.
Test [11] can be described thus: viability loss in pontine glioma line – cell-based, SU-DIPG-IV, MIPE4.0, CellTiter-Glo, qHTS, dose response (AID 1347063; cut-off not given, nearly all actives have AC50 up to about 30 µM;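 note: compound exposure lasted 48 hours before the viability readout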). The settings on record: CellTiter-Glo ATP luminescence.
The mark [12] stands for this setting: MELAS cybrid survival, CellTiter-Glo 48 h, stronger effect = higher value.
Where [13] appears, read: Rieske KO mouse fibroblast survival, CellTiter-Glo 72 h.

Inconclusive results are not listed. Active and inactive are the calls of the source. Unless noted, no cut-off is given here; in the data, nearly all actives have AC50 up to about 26 µM.

The term AC50 denotes the concentration at which the activity in the assay is half-maximal. On to `C[C@@]1(c2cc(-c3cncnc3)c(F)cc2F)CCSC(N)=N1`, for which the outcome in test [1], in test [4], in test [5], in test [6], in test [7] and in test [8] was inactive. Further, the AC50 in test [2] and in [3] was 14.8 µM (active) in each case. Besides, the fold change in [9] (stronger effect = lower value, cell number ratio, induced over uninduced) is 0.883 (inactive); in test [9] (measured here: relative caspase fold change +Dox/-Dox) it was 1.05. For the same compound, the cell count was determined as 8550 in test [9] (measured here: total cells with miR-34 induction, stronger effect = lower value) and 9680 in [9] (measured here: total cells without miR-34 induction). The z-score in test [10] (setting [12]) was -0.425 (inactive); in test [10] (setting [13]), 0.36.

As for `CCCCC(F)(F)[C@@]1(O)CC[C@H]2[C@@H](CC(=O)[C@@H]2CCCCCCC(=O)O)O1`, the compound was called inactive in test [1], in [2], in test [3], in test [4], in test [5] and in [6]. For the same compound, the compound was classed as inactive in [7] and in test [8].

Take `C[C@H](CCC(=O)O)[C@H]1CCC2C3C[C@H](O)[C@@H]4C[C@H](O)CC[C@]4(C)C3CC[C@@]21C` (some centres not stated): the call in test [1], in test [2], in test [3], in [4], in test [5] and in test [6] was inactive. For the same compound, the call in test [7] and in test [8] was inactive.

On to `CC(C)(O)CCc1ccc(OCc2cc(-c3cccc(OC(F)F)c3)c3ncccc3c2)cc1`, for which the AC50 in test [1] and in test [7] was 23.5 µM (active) each time. Further, the compound was classed as inactive in test [2], in [3], in test [11] and in test [6].

Take `CO[C@H]1/C=C/O[C@@]2(C)Oc3c(C)c(O)c4c(O)c(c5c(nc6cc(C)ccn65)c4c3C2=O)NC(=O)/C(C)=C\C=C\[C@H](C)[C@H](O)[C@@H](C)[C@@H](O)[C@@H](C)[C@H](OC(C)=O)[C@@H]1C`: the AC50 is 16.6 µM (active) in test [1], 13.2 µM (active) in test [4], 23.5 µM (active) in [5] and 14.8 µM (active) in test [7]. For the same compound, the result in test [2] and in test [3] was inactive. In addition, the z-score is 0.239 (inactive) in test [10] (setting [12]) and -0.714 in test [10] (setting [13]).

By IC50 is commonly meant the concentration that inhibits the measured activity by half. In the case of `C[N+](C)([O-])CCNc1ccc(NCC[N+](C)(C)[O-])c2c1C(=O)c1c(O)ccc(O)c1C2=O`, the concentration at half-maximal activity (AC50) in [1] is 9.34 µM (active). In addition, the call in test [2], in [3], in test [11] and in test [6] was inactive. The 50% inhibitory concentration (IC50) in [8] is 0.00132 µM (active).

With `O=C(O)C1=CC(O)C(O)[C@H](O)C1` (some centres not stated), the compound was classed as inactive in test [1], in test [2], in [3], in test [4], in test [5] and in test [7]. Also, in test [8], the outcome was inactive.
